# Only a selection was taken, and hits are over-represented in it overall.
# D1 mod – D1 dopamine receptor (human) allosteric modulation; P21728; AID 641; 58,000 compounds, 5.9% hits; HEK293 D1, CRE-luciferase, dopamine EC30 potentiation; actives deviate in either direction; B-score at 10 µM;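 active = luminescence count or its row- and column-corrected plate score outside the 99.7% band of the plate's sample wells, on either side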
# DAT uptake mod – human DAT dopamine uptake with cocaine, either direction | Q01959 | LLC-PK1 hDAT cells, [14C]-dopamine uptake with cocaine IC80; actives deviate in either direction | B-score at 10 µM | 110,000 compounds, 1.3% hits | AID 449768;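 active = Z score or B-score, a plate-position-corrected score, falls beyond the plate's 99.7% confidence bounds, in either direction; inactive = both scores lie inside the 99.7% bounds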
# EphB4 antag – antagonists of human EphB4-ephrin-B2 interaction. P54760. EphB4 LBD / TNYL-RAW-Alexa532 peptide, fluorescence polarization. inhibition, % at 7 µM. 97,000 compounds, 0.15% hits. AID 720;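 active = inhibition above the screen-wide mean inhibition plus 3 SD, cut at about 15% in these data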
# Target sequence (P54760 whole entry, looked up, the tested form may be a part): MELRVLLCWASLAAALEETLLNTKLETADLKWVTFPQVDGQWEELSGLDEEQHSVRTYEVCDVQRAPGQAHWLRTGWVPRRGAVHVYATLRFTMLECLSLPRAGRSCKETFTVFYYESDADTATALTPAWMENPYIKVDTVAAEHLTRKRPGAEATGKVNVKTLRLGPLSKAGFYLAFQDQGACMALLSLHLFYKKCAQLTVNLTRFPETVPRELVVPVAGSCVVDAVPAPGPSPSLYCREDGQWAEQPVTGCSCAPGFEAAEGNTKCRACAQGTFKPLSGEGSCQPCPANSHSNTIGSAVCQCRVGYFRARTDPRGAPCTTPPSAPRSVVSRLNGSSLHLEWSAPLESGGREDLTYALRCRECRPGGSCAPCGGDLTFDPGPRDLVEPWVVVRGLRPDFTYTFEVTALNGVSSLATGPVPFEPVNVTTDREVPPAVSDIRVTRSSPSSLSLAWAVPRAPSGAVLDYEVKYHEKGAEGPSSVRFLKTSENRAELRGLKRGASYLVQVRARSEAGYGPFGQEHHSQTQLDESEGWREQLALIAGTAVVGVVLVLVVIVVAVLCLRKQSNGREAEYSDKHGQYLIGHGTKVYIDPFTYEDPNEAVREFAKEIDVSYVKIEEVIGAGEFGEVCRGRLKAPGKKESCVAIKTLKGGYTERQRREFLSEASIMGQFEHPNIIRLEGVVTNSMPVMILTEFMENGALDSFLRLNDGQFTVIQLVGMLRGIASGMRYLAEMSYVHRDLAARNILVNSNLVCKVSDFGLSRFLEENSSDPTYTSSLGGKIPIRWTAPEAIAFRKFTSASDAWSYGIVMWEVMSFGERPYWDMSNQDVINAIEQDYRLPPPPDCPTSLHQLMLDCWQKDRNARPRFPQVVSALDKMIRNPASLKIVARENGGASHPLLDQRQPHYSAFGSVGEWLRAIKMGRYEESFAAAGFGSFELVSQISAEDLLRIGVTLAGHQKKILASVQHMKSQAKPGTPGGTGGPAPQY
# Hits are given with their value; – = inactive; · = no result given.
SMILES,D1 mod,DAT uptake mod,EphB4 antag
COc1ccc(N2CCN(C(=O)CCNS(=O)(=O)c3cccs3)CC2)cc1,·,11,–
CC1(C)Cc2c(C#N)c(NCCc3ccccc3)nc(-c3ccco3)c2CO1,·,–,·
Cc1ccc2nsnc2c1S(=O)(=O)N1CCN(CCc2ccccc2)CC1,-4.7,4.3,–
O=C(NCC1CCCO1)c1ccc2c(c1)S(=O)(=O)c1ccccc1C2=O (centres undefined),·,–,·
CCCCCn1c(Sc2ccccc2)nc2c1c(=O)[nH]c(=O)n2C,·,–,–
Cc1ccccc1Nc1nc(N)nc(CN2C(=O)NC3(CCCCC3C)C2=O)n1 (centres undefined),–,-7.6,·
Nc1c(C(O)(C(F)(F)F)C(F)(F)F)cc(C(O)(C(F)(F)F)C(F)(F)F)c2ccccc12,·,–,–
Clc1ccc(Nc2nc(C3CC3)cs2)cc1,·,·,–
Cc1ccc(C)c(S(=O)(=O)N2CCN(C(=O)Cn3c(C(F)(F)F)nc4ccccc43)CC2)c1,·,–,–
COc1ccc(CCNC(=O)C2CC(c3cc(C(F)(F)F)cc(C(F)(F)F)c3)=NO2)cc1 (centres undefined),·,–,·
CCn1ccc(C(=O)Nc2ccc(Cl)cn2)n1,–,–,–
O=C(Cn1cnc2ccc(Cl)cc2c1=O)c1cccs1,·,–,–
O=C(N[C@@H](Cc1ccccc1)C(=O)OCc1ccccc1)c1nc[nH]c1C(=O)N1CCN(c2ccccc2)CC1,·,–,·
O=C(NCc1ccccc1)c1ccc2nc(-c3ccco3)c(-c3ccco3)nc2c1,·,–,–
O=C(Nc1ccc2nc(-c3ccco3)[nH]c2c1)c1cccs1,–,–,–
Clc1ccccc1OCc1nc(-c2ccccn2)no1,–,·,–
COc1ccc(-c2noc(CCCC(=O)O)n2)cc1,-5.5,–,·
CC1Sc2ccccc2N(CC(=O)N(C(C)C)C(C)C)C1=O (centres undefined),·,–,–
Cc1cccc(-n2c(SCC(=O)Nc3ccc4c(c3)OCO4)nnc2-c2ccoc2C)c1,-3.4,–,–
CC(C)Cc1cc(C(=O)Nc2ccc(F)cc2F)no1,–,–,·
O=C(Nc1cc2c(oc1=O)CCCC2=O)c1ccc(Cl)cc1,·,–,–
CCOC(=O)C1=C(CSc2nc(-c3ccccc3)ccc2C#N)OC(N)=C(C#N)C1c1ccc(OC)cc1 (centres undefined),·,–,–
Cc1ccc(C)c(N2CCN(C(=O)CNS(=O)(=O)c3cccs3)CC2)c1,·,1.7,–
Nc1nc(N2CCCCC2)nc2ccccc12,–,·,–
COc1ccc(N=CC2=C(Nc3ccc(OC)cc3)c3c(C)nn(-c4ccccn4)c3CC2)cc1,·,–,25
SMILES,D1 mod,DAT uptake mod,EphB4 antag
COc1ccccc1Nc1nc(-c2sc(NC(=O)CC(C)C)nc2C)cs1,·,2.7,–
O=S(=O)(Nc1ccc(-c2nc3cccnc3s2)cc1)c1ccc(Cl)s1,·,–,–
c1ccc(CCn2c3ccccc3c3nnc(SCc4ccc5nonc5c4)nc32)cc1,·,–,–
O=C(CCCCn1c(=O)c2ccccc2n(Cc2ccc(F)cc2)c1=O)NCc1ccco1,·,–,–
CCSc1nnc(NC(=O)c2ccccn2)s1,-5.8,–,·
CC(=O)Nc1ccc(-n2c(C)c(C(C)=O)c(C(C)=O)c2C)cc1,–,–,·
CCOC(=O)c1sc2nc(SCC#N)n(CCCN3CCCC3=O)c(=O)c2c1C,–,–,–
c1ccc(-c2cc3c(N4CCOCC4)ncnc3s2)cc1,14,–,·
C/C(=N/O)c1ccccn1,·,-4.6,·
CCn1cc(C(=O)NCCCN2CC(C)CC(C)C2)c(=O)c2cc(S(=O)(=O)N(C)C)ccc21 (centres undefined),–,–,–
Cc1ccccc1CN(c1ccc(C(=O)N2CCc3ccccc3C2)cc1)S(C)(=O)=O,·,-3.2,–
O=C(NNC(=O)C1CCCN(c2ncccn2)C1)c1ccc(F)cc1 (centres undefined),·,–,–
Cc1cc(NC(=O)CN2CCOCC2)n(-c2nc3ccccc3s2)n1,·,–,–
O=C(C1=C[C@@H](c2ccc(C(F)(F)F)cc2)C[C@@H](OCc2ccc(CO)cc2)O1)N1CCN(Cc2ccccc2)CC1,·,–,·
CCn1c(SCC(=O)Nc2nc3c(s2)CCCC3)nnc1-c1ccccc1,–,3.7,–
Cc1ccc(SCc2cn3c(C)csc3n2)cc1,-4.6,–,–
CCn1cc(C(=O)NCc2ccc(Cl)cc2)c(=O)c2cc(S(=O)(=O)N3CCOCC3)ccc21,–,–,·
CCCC(=O)C1=C(O)C(C(=O)OC)C(C)(C)CC1=N (centres undefined),–,-3.2,–
O=C(Cc1sc(-c2ccccc2Cl)nc1-c1ccccc1)Nc1ccc(F)cc1,·,–,–
CCCN(CCC)C(=O)Cn1c(=O)n(CCC(=O)NCCc2ccccc2)c(=O)c2ccccc21,·,-7.96,–
COc1ccc(-c2nc(CSCC(=O)N3CCN(C)CC3)c(C)o2)cc1OC,·,–,–
CCSc1nnc(NC(=O)c2cnccn2)s1,–,–,·
CS(=O)(=O)N(CC(=O)Nc1cccc(Cl)c1Cl)c1ccccc1,·,–,–
CC(C)(C)[C@@H]1C=C(C(N)=O)O[C@H](OCCCCO)C1,·,–,·
CC[C@H]1OC(=O)[C@H](C)[C@@H](O[C@H]2C[C@@](C)(OC)[C@@H](O)[C@H](C)O2)[C@H](C)[C@@H](O[C@@H]2O[C@H](C)C[C@H](N(C)C)[C@H]2O)[C@](C)(O)C[C@@H](C)CN(C)[C@H](C)[C@@H](O)[C@]1(C)O,·,–,·
SMILES,D1 mod,DAT uptake mod,EphB4 antag
COC(=O)c1c(NC(=O)CN2CCN(C(=O)c3ccco3)CC2)c2cc(C)ccc2n1C,-2.8,–,–
CCOC(=O)C(NC(C)=O)(Nc1ccc(S(=O)(=O)Nc2onc(C)c2C)cc1)C(F)(F)F (centres undefined),-6.9,–,–
Cc1ccc(CNn2cnnc2SCC(=O)NC(C)(C)C)cc1,–,2.2,–
COC(=O)C1=C(C(=O)OC)[C@@H]2N(C)c3ccc(OC)cc3[C@@]23C[C@@H](C(=O)OC)N(C(=O)c2ccc(Br)cc2)C3=N1,·,–,·
CC(=O)NC1C(=O)Nc2c(C)cc(C)cc21 (centres undefined),·,–,–
Cc1ccc(NC(=O)Cc2nnc(SCC(=O)c3ccc(Br)cc3)n2C)cc1,·,–,–
O=c1c2ccccc2nc(SCc2ccccc2)n1Cc1ccco1,–,–,–
COCCNC(=O)Cn1c(=O)n(CCC(=O)NCCc2ccccc2)c(=O)c2ccccc21,–,·,·
CC#CCN1c2ccccc2[C@]23C[C@@H](C(=O)OC)N=C2NC(C(=O)OC)=C(C(=O)OC)[C@H]13,·,–,·
N#CN(CC(N)=O)c1nc(N2CCCCC2)nc(N2CCCCC2)n1,–,–,–
COC(=O)CNC(=O)CNC(=O)c1nn(-c2ccc(OC)c(Cl)c2)c(=O)c2ccccc12,·,·,–
COC(=O)CSC1=C(C#N)C(c2ccc3c(c2)OCO3)C2=C(CCCC2=O)N1 (centres undefined),·,–,–
COc1ccc(-c2cn3cc(C)ccc3n2)cc1OC,-6.5,–,–
O=C1c2ccccc2C(Nc2cccnc2)N1Cc1ccc2c(c1)OCO2 (centres undefined),–,–,·
CCOc1ccc2nc(NC(=O)Nc3ccccc3)sc2c1,·,–,–
CCC1=C(OC(=O)N(CC)CC)N2C(=O)OC(=NCC(=O)OC)[C@]2(Cc2ccccc2)[C@H]2C1=CC[C@H]1C(=O)N(c3ccccc3)C(=O)[C@H]12,·,–,·
Oc1ccc(Nc2nc(NCC3CCCO3)c3ccccc3n2)cc1 (centres undefined),-2.9,–,–
CCn1cc(C(=O)NCc2ccc3c(c2)OCO3)c(=O)c2ccc(C)nc21,4.34,·,·
O=C(Cn1cnc2sc(-c3ccccc3)cc2c1=O)N1CCOCC1,–,–,–
CCCCNC(=O)C(=O)NC(C)CCc1ccccc1 (centres undefined),·,·,–
CCOc1ccc(C2C(C#N)=C(N)Oc3n[nH]c(C)c32)cc1OC(=O)C1CC1 (centres undefined),–,–,·
COc1ccc(OC)c(NC(=O)CSc2nnc(Cc3cccn3C)n2CCc2ccccc2)c1,–,2.97,–
CCNc1nc(N)c(C(=C(C#N)C#N)c2ccccc2)s1,·,–,–

# Screening results as filed in PubChem.
